# CYP2C9 inh: blockers of cytochrome P450 2C9 activity – biochemical, luminescence, ADME assay, primary screen | AID 777, 2007 | P11712 | actives 20% (n = 96,000) | CYP2C9 Supersomes, luciferin-H conversion | inhibition, % at 5 µM;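 active = blocking of liver enzyme CYP2C9 beyond about 50% at 5 µM, limit read from the data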
# Target sequence (P11712 whole entry, looked up): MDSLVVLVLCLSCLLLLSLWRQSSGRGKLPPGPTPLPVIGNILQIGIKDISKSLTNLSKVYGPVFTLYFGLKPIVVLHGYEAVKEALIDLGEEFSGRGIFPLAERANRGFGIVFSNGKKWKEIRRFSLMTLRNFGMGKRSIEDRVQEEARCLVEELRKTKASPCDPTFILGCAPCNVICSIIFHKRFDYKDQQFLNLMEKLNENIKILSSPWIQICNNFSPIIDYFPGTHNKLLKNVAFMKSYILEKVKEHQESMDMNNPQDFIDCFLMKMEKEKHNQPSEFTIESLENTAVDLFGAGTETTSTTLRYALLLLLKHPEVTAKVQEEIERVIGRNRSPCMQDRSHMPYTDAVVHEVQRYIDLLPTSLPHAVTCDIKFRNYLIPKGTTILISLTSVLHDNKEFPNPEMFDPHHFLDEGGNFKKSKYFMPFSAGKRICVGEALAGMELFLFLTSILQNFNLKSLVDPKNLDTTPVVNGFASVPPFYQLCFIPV
# CYP2C19 act: human CYP2C19 activators, primary screen, biochemical, luminescence; recombinant CYP2C19, luciferin-H EGE luminescence; active compounds read high; 0 = fully inhibited enzyme, 1 = untreated enzyme; activation factor at 5 µM; 96,000 tested, under 10 active; AID 1025, 2008;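 active = activation factor of at least 2 at 5 µM in the primary screen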;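 note: 0 = wells with 2.5 mM tranylcypromine and 1 = vehicle-only wells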
# CYP2C9 act: human CYP2C9 activators, primary screen, biochemical, luminescence; Cytochrome P450 2C9 (Homo sapiens), P11712; activation factor at 5 µM; actives 1.4% (n = 96,000); recombinant CYP2C9, luciferin-H conversion; active compounds read high; factor 1 = untreated enzyme, 0 = blocked;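 active = activation factor of 2 or more for CYP2C9 at a 5 µM dose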;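 note: 0 = sulfaphenazole-blocked wells and 1 = vehicle-only wells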
# CYP2C19 inh: blockers of cytochrome P450 2C19 activity – biochemical, luminescence, ADME assay, primary screen; CYP2C19 Supersomes, luciferin-H EGE luminescence, 30 min; actives 21% (n = 96,000); inhibition, % at 5 µM; AID 778, 2007;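 active = CYP2C19 inhibition above a set limit at 5 µM in the primary screen, cut at about 50% in these data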;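 note: plate controls were negative control wells for no effect and 2.5 mM tranylcypromine positive control for full effect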
# PostGolgi yeast: phenotypic screen on post-Golgi transport, primary screen; actives 0.9% (n = 98,000); inhibition, % at 10 µM; post-Golgi transport phenotypic cell assay;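 note: yeast cells grown in 1536-well plates; yeast grown about 18 h at 30C before absorbance read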
# PostGolgi ctrl: growth inhibition of yeast control strain, primary screen, counter-screen for post-Golgi transport modulator project; efflux-deficient yeast background strain, growth absorbance A615, 16 h; inhibition, % at 10 µM; actives 5% (n = 98,000)
# Starred values were filed as active, the others as inactive; . = not tested or not shown. Hits are enriched below; roughly 32% of the tested compounds scored in any of these assays. Cut-off read from the data, not from the text of the source, unless noted: active = inhibition above about 30%; inactive = the rest.
SMILES,CYP2C9 inh,CYP2C19 act,CYP2C9 act,CYP2C19 inh,PostGolgi yeast,PostGolgi ctrl
O=C(CCCCC(=O)N1CCN(c2ccccc2)CC1)N1CCN(c2ccccc2)CC1,23,0.8,0.8,18,.,.
O=S(=O)(c1ccccc1)N1C2CCC1CC(O)(c1cccnc1)C2 (stereo not given),-8,1,1.1,4,-11,1
Cc1ccc(NC2=NCCCCC2)cc1,20,1,0.8,5,22,2
O=C(NCc1ccc2c(c1)OCO2)c1ccccn1,.,.,.,.,-5,5
CC1CCCCN1CCNC(=O)C1CCN(S(=O)(=O)N2CCCCC2)CC1 (stereo not given),9,1,0.9,-2,3,5
CCC(=O)c1ccc(N2CCCCCC2)c(F)c1,52*,0.3,0.5,68*,0,12
OC(COc1c(Cl)cc(Cl)cc1Cl)CN1CCCCC1 (stereo not given),9,0.5,0.9,47,0,0
O=Cc1c(Sc2ccccc2)nc2ccccn2c1=O,29,0.3,0.7,72*,6,-2
Cc1cc(C(F)F)n2ncc(C(=O)N3CCc4ccccc4C3)c2n1,-91,0.2,1.9,84*,7,1
CC1CCCCC1NC(=O)COC(=O)c1ccccc1NC(=O)c1ccco1 (stereo not given),22,0.8,0.8,18,2,7
CC(C)C1NC(=S)N(Cc2ccccc2)C1=O (stereo not given),14,0.4,0.9,58*,13,-4
O=S(=O)(c1ccccc1F)N1CCN(Cc2nc3ccccc3[nH]2)CC1,-81,0.4,1.8,55*,22,-2
Cc1ccccc1C(=O)Nc1ccc(N2CCOCC2)nc1,0,0.8,1,20,0,22
N#Cc1c(NCCO)nc(NCc2ccccc2)c2c1CCN(Cc1ccccc1)C2,94*,0.7,0.1,26,4,-6
CCOC(=O)/N=C(/NC(=O)Nc1ccc(C(=O)OCC)cc1)OC,3,1,1,-1,-5,1
Cc1onc(-c2ccccc2Cl)c1C(=O)NCC(=O)O,-27,1.1,1.3,-12,5,-6
COc1ccc(-c2cc(C(=O)NCc3cccnc3)no2)cc1,58*,0.8,0.4,20,3,1
CC(C)Oc1ccc(Cc2c(O)nc(NCCCN(C)C)[nH]c2=O)cc1,.,.,.,.,1,11
NC(=O)NC(c1ccccc1)c1cccc2ccccc12 (stereo not given),-1,0.3,1,72*,3,17
Fc1ccc(N2CCN(C(c3cccs3)c3nnnn3CCc3ccccc3)CC2)cc1 (stereo not given),.,.,.,.,12,37*
Cn1nc(C(=O)Nc2cccnc2)c2ccccc2c1=O,13,1,0.9,4,-4,9
COc1cccc(C2=CC(c3cccc(OC)c3OC)n3nnnc3N2)c1 (stereo not given),90*,0,0.1,98*,-4,-7
COc1ccccc1C(=O)Nn1c(C2CCC2)nc2ccccc2c1=O,95*,0.5,0.1,54*,-2,4
Cc1nc(N2CCN(Cc3ccc4c(c3)OCO4)CC2)nc2c1C(=O)CC(c1ccco1)C2 (stereo not given),88*,0.3,0.1,73*,10,1
Cc1cccc2cc(CN(C(=O)c3cnccn3)C3CCCCC3)c(Cl)nc12,34,0.7,0.7,34,-4,33*
O=c1c(-c2ccc3c(c2)OCCO3)coc2cc(O)cc(O)c12,-141,0.9,2.4*,12,-3,3

# Bioassay records deposited in PubChem by several laboratories.
